# Records with an inconclusive call do not appear. Entries that show only a call come without a potency. Unmarked numbers belong to inactive results. Active and inactive are the calls of the source. Calls come from the whole dose curve; as a rule, active = well fitted curve in the direction sought with a large enough effect; inconclusive = small, poorly fitted or top-dose-only effect, or another doubt; inactive = no such curve, though single readings can be large; an effect the other way counts as inactive or inconclusive.
# Legend:
# [1] = target: Aldehyde dehydrogenase, mitochondrial (Homo sapiens) (UniProt P05091); test: qHTS for Inhibitors of the Aldehyde Dehydrogenase Family (ALDH2) Primary screen (AID 2061308); note: nearly all actives have a fitted effect of over 55% in size
# [2] = target: Retinaldehyde dehydrogenase 3 (Homo sapiens) (UniProt P47895); test: qHTS for Inhibitors of the Aldehyde Dehydrogenase Family (ALDH1A3) Validation screen (AID 2061312); note: nearly all actives have a fitted effect of over 45% in size
# [3] = target: Retinaldehyde dehydrogenase 3 (Homo sapiens) (UniProt P47895); test: qHTS for Inhibitors of the Aldehyde Dehydrogenase Family (ALDH1A3) Primary screen (AID 2061315)
# [4] = BET inhibitor-based combinations targeting novel dependencies in MECOM-rearranged (r) AML: SET-2 cell line (AID 2202231); conditions: SET-2 AML cells viability, CellTiter-Glo luminescence, 48 h; viability: active compounds read low, concentration not given here; note: nearly all actives have a fitted effect of over 35% in size; note: potency is the fitted concentration of half-maximal effect
# Procedure, shortened: (§1)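 Here, 11-point titrations of each agent were applied to 500 seeded cells and incubated 48 hr; CellTiter-Glo signal, scaled against DMSO and empty wells, was integrated as AUC, then Z-scored within the individual line.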
# [5] = BET inhibitor-based combinations targeting novel dependencies in MECOM-rearranged (r) AML: OCI-AML3 cell line (AID 2202232); conditions: Potency: OCI-AML3 viability; note: nearly all actives have a fitted effect of over 35% in size; note: potency is the fitted concentration of half-maximal effect
# Procedure, shortened: as §1
# [6] = BET inhibitor-based combinations targeting novel dependencies in MECOM-rearranged (r) AML: HNT-34 cell line (AID 2202234); note: potency is the fitted concentration of half-maximal effect; nearly all actives have a fitted effect of over 35% in size
# Procedure, shortened: (§2)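 Normalized to DMSO and empty-well controls, the luminescence data from CellTiter-Glo after 48 hr drug exposure were fitted across 11 concentrations. Reported metrics are area under the dose-response curve and its Z-transformed form.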
# [7] = BET inhibitor-based combinations targeting novel dependencies in MECOM-rearranged (r) AML: UCSD-AML1 cell line (AID 2202235); note: nearly all actives have a fitted effect of over 40% in size; note: potency is the fitted concentration of half-maximal effect
# Procedure, shortened: as §2
# [8] = BET inhibitor-based combinations targeting novel dependencies in MECOM-rearranged (r) AML: AML-191 cell line (AID 2202236; note: nearly all actives have a fitted effect of over 35% in size; note: potency is the fitted concentration of half-maximal effect)
# Procedure, shortened: as §1
# [9] = BET inhibitor-based combinations targeting novel dependencies in MECOM-rearranged (r) AML: AML-194 cell line (AID 2202237; note: nearly all actives have a fitted effect of over 40% in size; note: potency is the fitted concentration of half-maximal effect)
# Procedure, shortened: as §1
# [10] = BET inhibitor-based combinations targeting novel dependencies in MECOM-rearranged (r) AML: MV-4-11 cell line (AID 2202233); note: nearly all actives have a fitted effect of over 45% in size; note: potency is the fitted concentration of half-maximal effect
# Procedure, shortened: as §2
compound,measurement,setting,value
CN1CCC(NC(=O)c2cc(-c3c(O)cc(O)cc3Oc3ccc([N+](=O)[O-])cc3)on2)CC1,Potency,[1],inactive
same,Potency,[2],inactive
same,Potency,[3],inactive
NCC1CCN(c2nccc(-c3ccc4ccccc4c3)n2)CC1,Potency,[1],inactive
same,Potency,[2],inactive
same,Potency,[3],inactive
same,Potency,[4],16.6 µM (active)
same,Potency,[5],4.68 µM (active)
same,Potency,[6],8.33 µM (active)
same,Potency,[7],2.95 µM (active)
same,Potency,[8],2.63 µM (active)
same,Potency,[9],2.95 µM (active)
COc1cc(/C=C/C(=O)O[C@@H]2O[C@H](CO)[C@@H](O)[C@H](O)[C@H]2O)ccc1O,Potency,[1],inactive
same,Potency,[3],inactive
NC1(C(=O)N[C@@H](CCO)c2ccc(Cl)cc2)CCN(c2ncnc3[nH]ccc23)CC1,Potency,[1],inactive
same,Potency,[2],inactive
same,Potency,[3],inactive
same,Potency,[5],6.61 µM (active)
same,Potency,[10],4.17 µM (active)
same,Potency,[7],1.48 µM (active)
CC1=C(C)C(=O)OC(C(C)C2CCC3C4C5OC5C5(O)CC(OC6OC(CO)C(OC7OC(C)C(O)C(O)C7O)C(O)C6O)CC(O)C5(C)C4CCC23C)C1 (stereo not given),Potency,[1],inactive
same,Potency,[3],inactive
O=C(O)CC1CCC(c2ccc(-c3ccc(Nc4ccc(C(F)(F)F)nc4)cn3)cc2)CC1 (stereo not given),Potency,[1],inactive
same,Potency,[2],inactive
same,Potency,[3],inactive
same,viability,[4],114%
same,Potency,[5],inactive
same,Potency,[10],inactive
same,Potency,[7],inactive
same,Potency,[8],inactive
same,Potency,[9],inactive
O=C(Nc1cccc(Br)c1)c1cccc(S(=O)(=O)N2CCCCCC2)c1,Potency,[1],inactive
same,Potency,[2],inactive
same,Potency,[3],inactive
same,Potency,[10],16.6 µM (active)
same,Potency,[7],inactive
CC(=O)NC(C(=O)OC1CCC(C)(C)C2CC=C3C(=O)OCC3C12C)C(C)C (stereo not given),Potency,[1],inactive
same,Potency,[3],inactive
CCC/C=C/C=C/C1CC(O)C2(O)C(=O)OCC12 (stereo not given),Potency,[1],inactive
same,Potency,[3],inactive
Clc1ccc(CN[C@H]2CCN(c3ncc(Br)cn3)C2)c(Cl)c1,Potency,[1],inactive
same,Potency,[3],inactive
C=C[C@@](C)(O)CC/C=C(\C)C(=O)O[C@@H]1[C@@H]2O[C@]2(C)[C@H]2[C@H](O[C@@H]3O[C@H](CO)[C@@H](O)[C@H](O)[C@H]3O)OC=C[C@@]12O,Potency,[1],inactive
same,Potency,[3],inactive
C=C1CC2(C(=O)O)CC1CCC2C1(C)CCCC2(C)C(=O)OC(O)C21 (stereo not given),Potency,[1],inactive
same,Potency,[3],inactive
COC(=O)[C@]12C(=O)C(C)=C(O)[C@@]1(C)C(C)=CC1[C@@]34CC[C@@H](OC(C)=O)C(C)(C)C3[C@H](C[C@]12C)OC4=O (stereo not given in full),Potency,[1],inactive
same,Potency,[3],inactive
CC(C)(O)/C=C1/C(=O)C(C)(C)C(=O)C(C)(C)C1(O)O[C@@H]1O[C@H](COC(=O)c2cc(O)c(O)c(O)c2)[C@@H](O)[C@H](O)[C@H]1O (stereo not given in full),Potency,[1],inactive
same,Potency,[3],inactive
